In PubChem BioAssay AID432 (Sanford-Burnham Center for Chemical Genomics, 2006):
In all, about 64,000 compounds went through this assay and about 15 (0.02%) were called active. How the calls were made is not given here. A selection follows. Entries with a potency or affinity are not part of this list.

Molecular target: Bcl-2-related protein A1 (Mus musculus) (UniProt Q07440)
Assay: Bfl-1 inhibitors, primary screen, biochemical, fluorescence polarization, FITC-Bid, mouse (AID 432)
Details: FITC-Bid BH3 peptide fluorescence polarization displacement; at 20 µM; stronger effect = higher value

Bcl-2-related protein A1 (Mus musculus), sequence (Q07440 whole entry, looked up): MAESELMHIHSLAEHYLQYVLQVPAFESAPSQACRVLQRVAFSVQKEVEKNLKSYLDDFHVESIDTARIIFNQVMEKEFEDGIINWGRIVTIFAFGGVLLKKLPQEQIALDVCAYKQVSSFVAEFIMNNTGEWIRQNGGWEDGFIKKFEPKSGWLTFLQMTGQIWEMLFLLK

displacement, inactive:
CCOc1ccccc1C(=O)NCc1ccc2c(c1)OCO2 2.9%
COc1ccc(NC(=O)C23CCC(C)(C(=O)C2)C3(C)C)cc1 (stereo unspecified) -1.2%
COC(=O)c1cn(C(=O)OC)c2ccccc12 -6.7%
Oc1ccc(C=Nc2cccc3ncccc23)c(O)c1 4.8%
Nc1ccc2ncccc2c1 -3.5%
CCOc1ccc(-c2nnc3sc(-c4c(OC)cccc4OC)nn23)cc1 7.5%
COc1cccc(OC)c1-c1nn2c(-c3ccccc3Cl)nnc2s1 -6.5%
COc1ccc(-c2nnc3sc(-c4ccccc4OC)nn23)cc1 0.2%
COc1cccc(OC)c1-c1nn2c(-c3ccco3)nnc2s1 -0.8%
CSc1nnc(-c2ccccc2)n1C -1.8%
CCC(=O)N1CCc2cc(S(=O)(=O)CCC(=O)NCc3cccs3)ccc21 3.1%
CC(=O)Nc1ccc(NCC(O)COc2ccccc2)cc1 (stereo unspecified) 9.6%
CC(=O)N1CCc2cc(S(=O)(=O)NCCC(=O)N3CCN(c4ccccn4)CC3)ccc21 0.4%
Cc1cc(=O)n2ncnc2n1COCCO -8.2%
Cc1cc(NC(=O)CCS(=O)(=O)c2nc(-c3ccccc3)cc(C(F)(F)F)n2)no1 -3%
CCOC(=O)CCS(=O)(=O)c1nc(-c2ccccc2)cc(C(F)(F)F)n1 37.1%
COCC(C)NC(=O)CCS(=O)(=O)c1nc(-c2ccc(OC)cc2)cc(C(F)(F)F)n1 (stereo unspecified) 6.4%
CCOC(=O)c1cnn2c(C)cc(-c3ccc(F)cc3)nc12 -7.8%
COc1cc(OC)c(C2Oc3nc(SC)nnc3-c3ccccc3N2C(C)=O)cc1OC (stereo unspecified) 3.4%
CCC(=O)N1c2ccccc2-c2nnc(SC)nc2OC1c1ccc(OC)c(OC)c1 (stereo unspecified) 0.1%
CC(=O)NC1C(=O)N=C(SCC(=O)NCc2ccccc2)NC1=O (stereo unspecified) 1.1%
O=c1n(-c2ccccc2)c(=O)n(Cc2ccccn2)n1Cc1ccccn1 -5.3%
Cc1nc2ccc(S(=O)(=O)Nc3ccccc3C)cc2s1 -3.4%
COc1ccc2c3c(cccc13)OCC2=O 12.2%
COc1ccc(C(C)=O)c2c(O)cccc12 -0.9%
CCn1c(N)c(C(=O)NC)sc1=S -2%
Cc1ccc(-c2nnc(COc3cccc(-n4cnnn4)c3)o2)cc1 -4.7%
C=CCn1cc(C(=O)NCCOC)c(=O)c2cc(S(=O)(=O)N(CC)CC)ccc21 1.1%
O=C(NC1CCCCNC1=O)c1ccc(Cl)cc1 (stereo unspecified) -4%
CC1(C)CC(=O)C(C=NCCN2CCN(C(=O)CC3CCCC3)CC2)=C(O)C1 -1.8%
O=C1CSC(c2cn(-c3ccccc3)nc2-c2cc3ccccc3oc2=O)N1Cc1ccco1 (stereo unspecified) -5.3%
COc1ccc(S(=O)(=O)N[C@@H](CC(C)C)C(=O)O)cc1 -6%
Cc1nc2c(c(=O)n1Cc1ccccc1Cl)c1nc3ccccc3nc1n2Cc1ccco1 -10.7%
N#Cc1c(NC(=O)CSc2nc(-c3ccco3)cc(C(F)(F)F)n2)sc2c1CCCC2 -0.1%
COc1ccc(C(=O)N2CCN(c3nnnn3-c3ccccc3)CC2)cc1OC 3.7%
Cc1cc(Nc2c(C)cccc2C)n2nc(C)nc2n1 -2.1%
COC(=O)c1ccc(C2C(C(=O)Nc3ccc(C)cc3C)=C(C)Nc3ncnn32)cc1 (stereo unspecified) -1.9%
CCOC(=O)CN1C(=O)C(C)(C)Oc2ccc(C(=O)NC(C)(C)CC)cc21 -6.4%
Cc1cc(C)cc(N2CC34C=CC(O3)C(C(=O)OCC(=O)NCc3ccco3)C4C2=O)c1 (stereo unspecified) -10.1%
Cc1nc2scc(-c3ccccc3)c2c(=O)n1N -4%
COc1ccc(S(=O)(=O)Cc2ccc(C(=O)N3CCN(c4ccc(Cl)cc4)CC3)o2)cc1 -2.7%
Nc1nc(-c2cccc(NS(=O)(=O)c3ccccc3)c2)cs1 5.8%
CN(C)c1nc(NCc2ccccc2)nc(Oc2ccc(=O)[nH]n2)n1 -7.2%
COc1cc(C(c2nnnn2C2CCCC2)N2CCc3ccccc3C2)ccc1O (stereo unspecified) -5.3%
Cc1ccnc(NS(=O)(=O)c2ccc(NC(=O)C3CCCCC3C(=O)O)cc2)n1 (stereo unspecified) -3.9%
Cc1csc(NC(=O)CCn2c(=O)oc3ccccc32)n1 2.1%
O=C1CC(N(Cc2ccco2)C(=O)Nc2ccc(F)cc2)C(=O)N1c1ccc(F)cc1 (stereo unspecified) 1.2%
CCOc1ccc(OCC)c(NC(=O)CSc2nnc(-c3cccnc3)o2)c1 -6%
CCOC(=O)C1CCN(C2CC(=O)N(c3cccc(Cl)c3)C2=O)CC1 (stereo unspecified) 5.3%
CCN(CC)C(=O)CSC1=C(C#N)C(c2cccs2)C=C(C)N1 (stereo unspecified) 4.6%
O=C(NCCN1C(=O)C2C3C=CC(C3)C2C1=O)NCc1ccccc1 (stereo unspecified) 8.8%
CCOC(=O)C1CCCN(C(=O)c2cn(C)c3ccc(S(=O)(=O)N(C)C)cc3c2=O)C1 (stereo unspecified) -2.5%
COc1cccc(NC(=O)c2ncn[nH]2)c1 -5.2%
O=C(O)c1ccc(COc2c(F)c(F)cc(F)c2F)cc1 -4%
CCOCCn1c(SCc2cccc(C)c2)nc2c1c(=O)[nH]c(=O)n2C 2.1%
O=C(OCc1cccc2ccccc12)c1ccc2c(=O)[nH]c(CN3CCOCC3)nc2c1 -1.5%
Cc1cc2cc(C(c3nnnn3Cc3ccco3)N3CCc4ccccc43)c(=O)[nH]c2cc1C (stereo unspecified) 6.1%
CCOC(=O)Cc1nnc(NC(=O)c2cccc(OCC)c2)s1 -3.8%
CCn1cc(Cl)c(C(=O)Nc2nc3ccccc3n2CCN2CCCCC2)n1 7.6%
O=C(Nc1c(C(=O)N2CCCCC2)cnn1-c1ccccc1)c1ccccc1 1.1%
O=C1CCCCCN1C(=O)c1cccc(C(=O)N2CCCCCC2=O)c1 -3.4%
